Here are results for 95 molecules from PubChem BioAssay AID463190 (Sanford-Burnham Center for Chemical Genomics, 2010).

Each structure is given as a SMILES string. The whole screen tested about 330,000 compounds, of which about 7,300 (2.2%) were called active. Many of the other results were omitted from the sample, so actives are more common in it than they were. Values without a mark were called inactive.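 How the source made its calls: active means inhibition of at least 40%; inactive means the rest.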

As usually defined, the inhibition is the relative decrease from the control value, in per cent.

The nature of this experiment: growth inhibitors of tim10-1 mutant yeast, primary screen, luminescence, uHTS (AID 463190).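 Further: mutant grown at 25 °C; 0% = DMSO wells with yeast and 100% = wells holding no yeast.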 To be noted: S. cerevisiae tim10-1 ts strain growth, BacTiter-Glo, 24 h; at 20 µM; stronger effect = higher value.
Turning to `Cc1ccc(OC(=O)c2c(C)nn(-c3ccccc3)c2C)cc1`, the inhibition was 25.6%. For `C=CCOc1ccc(/C=C2/C(=O)ON=C2C)cc1OCC` the value was 5.79%. For `CC(Oc1cccc(NC(=O)c2cccs2)c1)C(=O)c1ccccc1` (stereo not given) the value was 27.6%; for `COc1ccc(C(=O)COC(=O)COc2ccc(C)c(C)c2)cc1`, 10.1%; for `COc1ccc(CCNc2cc(C)nc3c(-c4ccc(Cl)cc4)c(C)nn23)cc1OC`, 43.9% (active).

Turning to `Cc1cc(C)nc(SCC(=O)N(C)C)n1`, the inhibition is 9.12%. For `CN1C(=O)c2ccc(C(=O)Nc3ccc(Br)cn3)cc2C1=O` the value was 6.17%; for `CN(C(=O)CCN1C(=O)/C(=C/c2ccccc2F)SC1=S)C1CCS(=O)(=O)C1` (stereo not given), 6.93%. For `Cc1ccc(N2C(=O)CC(Sc3ncn[nH]3)C2=O)cc1` (stereo not given) the value was 30.2%; for `CCc1nc2nc(C)c(NS(=O)(=O)c3ccc4c(c3)CCCC4)c(=O)n2[nH]1`, -10.4%; for `Cc1nc(NC(=O)CN(C)S(=O)(=O)c2ccc(Cl)cc2)sc1C`, 4.21%. As to `O=C(C1CCCO1)N(c1ccc(F)cc1)C1C=CS(=O)(=O)C1` (stereo not given), the inhibition was 5.92%.

On to `Cc1cccc(NC(=O)c2ccc3ccccc3n2)n1`, for which the inhibition is 27.1%. For `NC(=O)CCC(NS(=O)(=O)c1ccc(Cl)cc1)C(=O)NCc1ccccc1Cl` (stereo not given) the value was -4.94%; for `COc1ccccc1Nc1ncnc2c1oc1ccccc12`, 3.5%; for `FC(F)(F)c1cccc(NC(=S)Nc2cccc(Cl)c2)c1`, 48.1% (active).

Regarding `Cc1[nH]n(-c2ccc([N+](=O)[O-])cc2)c(=O)c1C=NCCN1CCN(C(=O)c2ccccc2F)CC1`, the inhibition is 42.3% (active). Consider `COc1ccc(-c2nc3ccccc3c(=O)n2CCc2ccc(O)cc2)cc1`, for which the inhibition was 25.8%. Turning to `Cc1cc(C(C)(C)C)n2nc(C)c(-c3ccccc3)c2n1`, the inhibition is 8.46%.

As for `Cc1ccc(Sc2cc(N3CCOCC3)nc(-c3ccccc3)n2)cc1`, the inhibition is 20.9%. Take `CCOc1ccccc1N(CC(=O)NC1CCCCC1)C(=O)CCCC(=O)Nc1ccccn1`: the inhibition was 10.6%. For the molecule `C/C(Cn1nnc2ccccc21)=N\OC(=O)c1cc(F)c(F)cc1Cl`, the inhibition was 37.4%. For `O=C(CSc1ccc(-c2ccc(Br)cc2)nn1)NCC1CCCO1` (stereo not given) the value was 17.5%; for `CCOC(=O)NC(=O)/C(C#N)=C\c1ccccc1`, 2.89%; for `COC(=O)/C(C#N)=C/c1occc1C`, -13.8%. `Cc1nnnn1/C(=C\c1ccccc1)C(=O)OCC(=O)N1CC2(C)CC1CC(C)(C)C2` (stereo not given): the inhibition was 56.1% (active).

Turning to `CCc1ccc2nc(N(CCCN(C)C)C(=O)c3ccc4c(c3)OCCO4)sc2c1`, the inhibition was 16%.

With `O=C(Nc1ccc(F)cc1)C1CCN(C(=O)c2ccc([N+](=O)[O-])cc2)CC1`, the inhibition was 2.2%. For `COc1ccc(CCNC(=O)C(=O)Nc2ccc3nc4n(c(=O)c3c2)CCCCC4)cc1OC` the value was 9.06%; for `CC(=O)c1cc(C#N)c(SCC(=O)Nc2nccs2)nc1C`, -56.3%; for `O=C(Nc1cc(-c2nn(CC(=O)N3CCCCC3)c(=O)c3ccccc23)ccc1N1CCOCC1)c1ccc(Cl)cc1`, 5.87%. For `COc1cc2sc(C)nc2cc1C` the value was 13.3%. For `O=C(c1cc2cc(F)ccc2[nH]1)N1CCN(c2ccc(F)cc2)CC1` the value was -10.5%; for `O=C(O)C1C2C=CC(O2)C1C(=O)NCCc1cccc(Cl)c1` (stereo not given), -10.4%; for `CC(C)CCNC(=O)c1ccc2c(Cl)c3c(nc2c1)CCC3`, 41% (active). For `NS(=O)(=O)c1ccc(N2C(=O)C3C4CC(C(Br)C4Br)C3C2=O)cc1` (stereo not given), the inhibition is -7.31%. Consider `CC(c1cccnc1)N(CCN(C)C)C(=O)Nc1ccc(Cl)c(Cl)c1` (stereo not given), for which the inhibition was 4.37%. For `CCC(C(=O)N1CCN(S(=O)(=O)c2sc(C(=O)O)c(C)c2C(=O)O)CC1)c1ccccc1` (stereo not given) the value was -6.62%.

For `Cc1cc(C)cc(OCC(=O)NNC(=O)CCN2C(=O)c3ccccc3C2=O)c1`, the inhibition is 9.29%. Regarding `CCOC(=O)C(=Cc1ccccc1OC)C(=O)OCC`, the inhibition is 49.6% (active). For `Cc1cc(NCc2ccco2)n2c(nc3ccccc32)c1C#N` the value was 7.48%; for `CN1CCC(CN)(N2CCN(c3ccccc3)CC2)CC1`, 16.4%; for `Cc1cccc(OCC(=O)Nc2ccc(NC(=O)c3ccco3)c(C)c2)c1`, 1.89%.

For the molecule `CCS(=O)(=O)N1CCC(N2CCN(c3ccccc3)CC2)CC1`, the inhibition was 4.85%. For `COc1cnc(-c2ccccn2)nc1Oc1ccc(C(C)(C)C)cc1` the value was 35%. Consider `CN(C)CCCN(C(=O)c1ccc(S(=O)(=O)N2CCCCCC2)cc1)c1nc2ccc(Br)cc2s1`, for which the inhibition was 26.2%. For `CC1(C)CC(=O)C(C=NCCN2CCN(C(=S)Nc3cccc(Cl)c3)CC2)=C(O)C1` the value was 6.34%; for `COc1cccc(CNS(=O)(=O)c2cc3c(cc2C)n(C)c(=O)c(=O)n3C)c1`, 8.44%; for `O=C(CN1CCCC1)Nc1sc2c(c1C(=O)Nc1ccccc1)CCCC2`, 2.11%. For `CCOc1cccc(-c2nn3c(-c4ccccn4)nnc3s2)c1` the value was 42% (active); for `Cc1cccc(OCCNC(=S)NC(=O)c2cccnc2)c1`, 45.9% (active); for `COc1ccc(NC(=O)CCCNC(=O)Cn2cnc3sc4c(c3c2=O)CCCC4)cc1OC`, -24.1%.

`Cc1ccc(C(=O)COc2cccc(NC(=O)c3ccco3)c2)cc1`: the inhibition was 40.3% (active). For `CN(C)c1ccc(/C=C/C(=O)c2ccc(O)cc2)cc1[N+](=O)[O-]` the value was 15.8%; for `CCOC(=O)c1ccc(N2C(=O)CC(N3CCC(C(=O)OCC)CC3)C2=O)cc1` (stereo not given), 43.8% (active); for `COCCCN(C(=S)Nc1c(C)cc(C)cc1C)C(C)c1ccncc1` (stereo not given), 21.3%. For `CC(C)(C)c1cc(C(=O)N/N=C/c2ccc([N+](=O)[O-])s2)n[nH]1` the value was 32%; for `COc1ccc(C(=O)Nc2cc(C)c(NC(=O)c3ccccc3OC)cn2)cc1`, -34.5%.

`Cc1ccc2nc(NCCCNC(=O)c3cnccn3)c(C#N)cc2c1`: the inhibition was 8.4%. For `COc1ccc(/C(=N\O)c2nccc3cc(OC)c(OC)cc23)cc1OC` the value was 17.4%. For `CC1CCCN(C(=O)c2ccc3c(c2)C(=O)N(CCC2=CCCCC2)C3=O)C1` (stereo not given) the value was 24.8%. As for `O=[N+]([O-])c1ccc(C=Nc2ccc(Cl)cc2Cl)s1`, the inhibition was 77.7% (active). For `Cc1ccsc1C(=O)OCC(=O)c1cc(C)n(CC2CCCO2)c1C` (stereo not given) the value was 33%. As to `Cc1[nH]n(-c2ccccc2)c(=O)c1N=Nc1ccccc1C(=O)N1CCCCC1`, the inhibition is 22.5%. Consider `O=C(/C=C/c1ccc(Cl)cc1Cl)NCc1ccco1`, for which the inhibition was 41.9% (active). Take `CCOc1ccc(NC(=O)COc2ccc(C(=O)N3CCC(C(N)=O)CC3)cc2OC)cc1`: the inhibition was 3.08%. For `Nc1cc(C(F)(F)F)ccc1N1CCOCC1` the value was 11.6%.

Take `Cc1cc(Nc2ccc(Br)cc2)nc2ccccc12`: the inhibition was 29.6%. In the case of `Cc1cc(OC(=O)c2c(Cl)cccc2Cl)nc(C)n1`, the inhibition was 35%. For `Cc1ccc(N2C(=O)C(Cc3ccccc3)NC2=S)cc1` (stereo not given) the value was 44.1% (active). For `COC(=O)c1c(C)[nH]c(C(=O)/C=C/c2ccc(Cl)cc2)c1C` the value was 5.77%; for `CC(=O)c1cc(CN2CCC(n3nccc3NC(=O)c3ccccc3Cl)CC2)cs1`, -3.89%; for `CCC(C)Cn1c(O)cc2nn(-c3nc4ccccc4s3)c(=O)c-2c1C` (stereo not given), 0.194%. For `Clc1cccc(-c2nc(NCC3CCCO3)c3ccccc3n2)c1` (stereo not given) the value was 17.9%; for `O=S(=O)(Nc1ccc(O)c2ccccc12)c1ccc(OC(F)(F)F)cc1`, 42.5% (active); for `CCc1ccccc1N1CN(Cc2ccco2)CNC1=S`, 17.4%. For `CCC(C(=O)NC1CCCC1)N(C(=O)Cn1nnc(-c2ccc(C)o2)n1)c1ccc(OC)c(OC)c1` (stereo not given), the inhibition is 18.2%.

For the molecule `O=C(Cc1nc2ccccc2[nH]c1=O)c1ccc(Cl)cc1`, the inhibition was 5.58%. For `COc1ccc(CN2CC[C@H]3C=CC[C@@H](C(=O)N4CCOCC4)[C@H]3C2=O)cc1OC` the value was 6.76%; for `CCOC(=O)c1c(C)oc2cc(Sc3ccccc3)c(O)c(O)c12`, 34.3%; for `O=C1N=C2SCCN2/C1=C\c1c(Cl)cccc1Cl`, -18.2%. For `FC(F)(F)c1nnc2c3ccccc3c(Cl)nn12` the value was 17.8%. For `Cn1cc(CN2CCCCC2c2ccccn2)c(-c2ccc3c(c2)OCCO3)n1` (stereo not given) the value was 9.13%; for `CC(Nc1ccccc1)c1cccnc1` (stereo not given), -3.38%.

Regarding `COc1ccc(-c2cc(C)nc3nc(N)nn23)cc1`, the inhibition is 10.4%.

For `Cc1nn(-c2ccccc2)c2c1C(c1ccc(F)cc1)C(C#N)=C(N)O2` (stereo not given), the inhibition is 24%. For `Cc1ccsc1-c1cc(C(=O)O)c2c(ccc3ccccc32)n1` the value was -20.7%; for `COc1cc(SC)ccc1C(=O)NNC(=O)C1COc2ccccc2O1` (stereo not given), 5.41%. For `O=C(Nc1ccccc1)c1nnsc1S(=O)(=O)c1ccc(Cl)cc1` the value was 87.7% (active); for `Cc1ccccc1C(=O)N1CCC(C(=O)Oc2ccc(C#N)cc2)CC1`, -2.27%. For `C=CCn1c(COc2ccc(F)cc2)nnc1SCC(=O)Nc1cccc(S(N)(=O)=O)c1` the value was -3.82%; for `O=C(NN=Cc1ccc(N2CCOCC2)cc1)c1cc2ccccc2cc1O`, 0.793%; for `O=C(CCCN1C(=O)/C(=C/c2ccccc2)SC1=S)Nc1ccc(O)cc1`, 40.5% (active). `CC(C)CC(=O)NC(=S)Nc1ccc(F)cc1F`: the inhibition is 49.5% (active).

On to `C/C(=N\NC(=O)CNc1cccc2ccccc12)c1ccc(Br)s1`, for which the inhibition was 41.9% (active).
